Experimental data: PubChem BioAssay (NCI)
This is part of a sample that, as a whole, favours compounds with a hit. Of some 83,000 tested, about 20% had one in any assay.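 Treatment: one concentration, 48 hours, 96-well format. Scoring: percent growth, with anything below 10 considered active.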 Unmarked numbers belong to inactive results. Active and inactive are the calls of the source.

Assays:
Experiment in all cases: NCI-60 one-dose screen, 48 h (100 = growth as untreated, 0 = no growth, -100 = all killed)
[1] = system: NCI-H23 lung; conditions: 10 µM unless noted
[2] = system: NCI-H226 lung; conditions: 10 µM unless noted
[3] = system: NCI-H322M lung; conditions: 10 µM unless noted
[4] = system: HOP-62 NSCLC; conditions: 10 µM unless noted
[5] = system: NCI-H460 lung; conditions: 10 µM unless noted
[6] = system: HOP-92 NSCLC; conditions: 10 µM unless noted
[7] = system: NCI-H522 lung; conditions: 10 µM unless noted
[8] = system: A549/ATCC NSCLC; conditions: 10 µM unless noted
[9] = system: 786-0 renal; conditions: 10 µM unless noted
[10] = system: COLO 205 colon; conditions: 10 µM unless noted
[11] = system: DU-145 prostate; conditions: 10 µM unless noted
[12] = system: K-562 leukemia; conditions: 10 µM unless noted
[13] = system: MALME-3M melanoma; conditions: 10 µM unless noted
[14] = system: MDA-MB-231 breast; conditions: 10 µM unless noted
[15] = system: RXF 393 renal; conditions: 10 µM unless noted
[16] = system: SF-268 CNS; conditions: 10 µM unless noted
[17] = system: SF-295 CNS; conditions: 10 µM unless noted
[18] = system: SF-539 CNS; conditions: 10 µM unless noted
[19] = system: UACC-257 melanoma; conditions: 10 µM
[20] = system: M14 melanoma; conditions: 10 µM unless noted

Compound	growth [1]	growth [2]	growth [3]	growth [4]	growth [5]	growth [6]	growth [7]	growth [8]	growth [9]	growth [10]	growth [11]	growth [12]	growth [13]	growth [14]	growth [15]	growth [16]	growth [17]	growth [18]	growth [19]	growth [20]
Clc1cccc(Cl)c1Cn1c(-c2cncs2)nc2ccccc21	71%	88.6%	87.5%	97%	101%	71%	76.6%	73.1%	87.6%	99.5%	110%	35.3%	81%	82.5%	95%	98.2%	65.4%	96.8%	76.6%	89.5%
O=C(CCC(=O)OC1CCCC1)OC1CCCC1	105%	96.3%	97%	109%	104%	73.1%	79.8%	91.4%	104%	116%	102%	96%	102%	105%	97.6%	99.7%	99.3%	87.8%	85.4%	112%
CCCC(C(=O)OCC)C(C)OC(=O)OCC (stereo not given)	100%	101%	100%	93.3%	113%	90.2%	86.1%	104%	99.5%	103%	106%	81.6%	85.9%	105%	96.3%	96.9%	84.7%	107%	97.5%	97.6%
CCN(C(=O)c1cc2ccccc2[nH]1)[C@H]1CCC[C@@H](NCc2ccc(OC)cc2)C1	89.8%	107%	76.1%	86.2%	103%	81%	95.6%	98.7%	97%	87.6%	95.6%	76.6%	92.3%	90.4%	86%	89.8%	99.2%	104%	112%	98.2%
O=C(CNc1ccc(Cl)cc1)Nc1ccc(-c2nc3ccccc3s2)cc1	39.1%	58.1%	80.3%	116%	87.1%	97.8%	-94.5% (active)	89%	27%	47%	70.2%	11.9%	-30.5% (active)	37.6%	84.2%	24.1%	94.6%	78.1%	90.9%	44.2%
COc1cc(-c2nc(-c3nc4ccccc4[nH]3)cc3c2[nH]c2ccccc23)cc(OC)c1OC	41.3%	72.6%	73.8%	45.1%	30%	9.1% (active)	57.2%	22.5%	82.6%	26.9%	53.8%	31.9%	32.7%	61.3%	70.6%	47.8%	1.13% (active)	68.4%	41.7%	23.4%
COc1cc(C(=O)/C=C/c2cc(C(=O)c3cc(OC)c(OC)c(OC)c3)ccc2OC)ccc1N	-29.8% (active)	-38.7% (active)	7.82% (active)	43.2%	-15.6% (active)	46.1%	-58.9% (active)	18.5%	10.5%	-58.8% (active)	26.7%	4.22% (active)	-36.1% (active)	23.1%	-32.5% (active)	-28.1% (active)	9.88% (active)	-53.2% (active)	-11.9% (active)	-52.9% (active)
CCOC(=O)C(Cc1ccccc1)n1c(O)c(C=Nc2ccc(C(=O)OCCN(CC)CC)cc2)sc1=O (stereo not given)	102%	96.7%	94.4%	103%	99.3%	84.2%	85.7%	74.4%	90.8%	95.5%	106%	89.3%	90.1%	89.3%	84.7%	97.2%	104%	86.5%	77.4%	-36.1% (active)
NS(=O)(=O)c1ccc(NCC(=O)Nc2ccc(-c3nc4ccccc4s3)cc2)cc1	74.7%	83.7%	88%	118%	92.5%	73.5%	-63.8% (active)	92.6%	12.1%	98.5%	47%	8.38% (active)	53.6%	45%	99.9%	25.1%	98.8%	91.4%	97.2%	45.6%
O=C1Nc2ccc(Br)cc2C1=N/C=c1\[nH]c(=O)/c(=C/c2ccc(Cl)cc2)s1	97.8%	98.3%	93.2%	84.1%	101%	83.2%	89.3%	85.3%	90.6%	102%	102%	81%	93.6%	88.6%	94.9%	95.2%	96.5%	90.7%	95.7%	101%
Oc1ccc(Cl)cc1-c1cc(-c2ccc(Cl)cc2)n[nH]1	49.8%	64.4%	55.5%	55.9%	40.4%	42.9%	47.5%	49.3%	84.6%	73.7%	78.1%	39.9%	61.3%	37.5%	72.9%	66.7%	95.3%	91.9%	88.1%	76.7%
COc1cc(Cn2c(SCC(=O)Nc3ccc(Cl)cc3)nc3ccccc3c2=O)cc(OC)c1OC	73%	39.1%	64.4%	54%	17.7%	-20.8% (active)	40.9%	64.9%	-11% (active)	92.9%	66.5%	45.7%	9.48% (active)	49.3%	19.1%	46.5%	62.2%	-14% (active)	73.8%	74.9%
COc1ccc(C(=O)/C=C/c2cccc([N+](=O)[O-])c2)c(OC)c1	32.6%	49.2%	66%	26.1%	1.68% (active)	67.5%	7.28% (active)	27.6%	-7.25% (active)	60.2%	25.3%	8.25% (active)	70.5%	34.7%	-33.8% (active)	25%	35.5%	8.09% (active)	66.4%	30.6%
COc1ccc(NC(=O)CSc2nc3ccccc3c(=O)n2Cc2cc(OC)c(OC)c(OC)c2)cc1	92.5%	88.3%	94.5%	91.4%	101%	58.8%	66.7%	99.3%	92.5%	107%	95.6%	79.8%	88.2%	73.8%	82.9%	85.1%	106%	79%	94.3%	99.4%
N#Cc1ccc(NC(=O)c2ccc3cccnc3c2O)cc1	43.7%	45.2%	27.7%	14.6%	4.71% (active)	71.4%	18.6%	15.1%	10.2%	11.2%	29.4%	30.7%	42.1%	44.4%	49.4%	21.6%	38.5%	17.1%	13.5%	6.01% (active)
Cc1cccc(NC(=O)c2sc3nc4c(cc3c2N)CCCC4)c1	65%	64.8%	37.2%	37.8%	27.6%	56.5%	24.5%	31.5%	59.8%	26.9%	45.6%	17.8%	24.9%	60.9%	63.8%	51.5%	54.5%	48.5%	46.3%	30.3%
